Results on 1 sequence are retold here after patent US20150023943, “REF Nuclease for Site-Specific REF-Mediated DNA Cleavage” (Wisconsin Alumni Research Foundation, published 2015).

The target in the assay is T1, φW39 ΔN59 Ref (Bacteriophage phi W39).
T1 chain: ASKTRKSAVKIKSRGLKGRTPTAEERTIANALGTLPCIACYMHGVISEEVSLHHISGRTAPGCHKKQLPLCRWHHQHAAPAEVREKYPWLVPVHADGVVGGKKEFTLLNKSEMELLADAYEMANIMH
Description: FP; Kd value only in FIG. 6C; 15 mM Mg acetate, pH 8.5, 25 C. To be noted: tags: expressed from pET21A with NdeI start Met; label: 5'-6FAM; ssDNA. On the procedure:
Ref proteins at 0.5-10,000 nM were incubated with 2 nM AJM25 71mer ssDNA or AJM25 annealed with AJG52 71mer to make a linear 71 bp dsDNA substrate in 25 mM Tris-acetate (pH 8.5), 3 mM potassium glutamate, 15 mM magnesium acetate, and 5% w/v glycerol at room temperature for 15 minutes. Fluorescence anisotropy (FA) was measured at 25° C., using a Tecan Infinite M1000 instrument with 470-nm excitation and 535-nm emission wavelengths for at least three replicates. The average FA values were plotted with one standard deviation of the mean shown as error. Prism software was used to convert FA values to the percent of DNA bound and apparent dissociation constants were determined using one-site, specific binding with Hill coefficient.
As for “CAGAAGTAAGTTGGCCGCAGTGTTATCACTCATGGTTATGGCAGCACTGCATAATTCTCTTACTGTCATGC”, the binding signal is 40 fold reduction in affinity.
